AmpC no deterg: qHTS Inhibitors of AmpC Beta-Lactamase (assay without detergent). AmpC nitrocefin hydrolysis, absorbance 480 nm, 0.0001% Triton. Potency, µM (titrated, usually from 57.1 µM), for the others: at the highest dose activity change, negative = inhibition, most hits filed as inhibitors. 0.52% of 330,000 active;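 also: plate controls were no compound for no effect and no enzyme for full effect; nearly all actives have a fitted effect of over 20% in size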
Target sequence (P00811 whole entry, looked up): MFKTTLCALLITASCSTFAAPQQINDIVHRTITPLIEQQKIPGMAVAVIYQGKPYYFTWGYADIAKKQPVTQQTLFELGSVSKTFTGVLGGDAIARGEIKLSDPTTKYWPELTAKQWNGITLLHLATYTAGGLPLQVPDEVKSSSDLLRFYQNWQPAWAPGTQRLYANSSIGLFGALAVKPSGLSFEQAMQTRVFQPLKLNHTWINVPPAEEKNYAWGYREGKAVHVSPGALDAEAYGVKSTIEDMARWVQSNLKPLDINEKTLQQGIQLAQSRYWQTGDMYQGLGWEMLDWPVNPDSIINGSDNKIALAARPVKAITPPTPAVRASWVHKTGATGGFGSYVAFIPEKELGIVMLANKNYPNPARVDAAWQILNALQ
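AmpC (5.3 nM in the dispensed reagent) in 20 mM phosphate pH 7.0 with 0.01% (detergent screen) or 0.0001% Triton X-100 was preincubated with compounds for 15 min at room temperature. Nitrocefin was then added from an 800 uM solution, and hydrolysis was followed at 480 nm.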
AmpC detergent: qHTS Inhibitors of AmpC Beta-Lactamase (assay with detergent) | P00811 | 0.041% of 370,000 active | AmpC hydrolysis of nitrocefin, absorbance 480 nm, 0.01% Triton | Potency, µM (series often up to 114 µM), for the others: at the highest dose activity change, negative = inhibition, most hits filed as inhibitors;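 also: 0% = no-compound wells and -100% = no-enzyme wells; nearly all actives have a fitted effect of over 25% in size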
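20 mM phosphate pH 7.0 + 0.01% (detergent screen) or 0.0001% Triton X-100; 5.3 nM AmpC reagent; cpd preinc 15 min RT; nitrocefin (800 uM stock) to start; A480 q20 s × 4 min; Activity was normalised to no-enzyme and no-compound control wells.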
Pf growth 96h: Primary qHTS for delayed death inhibitors of the malarial parasite plastid, 96 hour incubation; P. falciparum luciferase reporter growth, 96 h; Potency, µM (doses to about 28.7 µM), for inactives: at the highest dose activity change, negative = inhibition, most hits filed as inhibitors; 6.9% of 320,000 active; also: % is scaled to controls: 0 for no effect and ±100 for the full control effect
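Compounds incubated with erythrocytes infected by luciferase-expressing P. falciparum (2% hematocrit, 0.05% parasitemia final) for 96 hours, 37 C in 5% CO2. Growth inhibition scored as decreased luciferase luminescence.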
SARS PLpro yeast: qHTS of Yeast-based Assay for SARS-CoV PLP; S. cerevisiae expressing SARS-CoV PLpro, growth rescue; Potency, µM (highest dose often 32.9 µM), for the others: at the highest dose activity, positive = growth rescue, usual class: activators; 0.19% of 330,000 active; AID 485353, 2010; calls by dose curve; also: 0% is about no effect; nearly all actives have a fitted effect of over 55% in size
Pf growth 48h: Primary qHTS for delayed death inhibitors of the malarial parasite plastid, 48 hour incubation. P. falciparum luciferase growth in erythrocytes, 48 h. Potency, µM (titrated, usually from 28.7 µM), inactives show at the top dose activity change, negative = inhibition, hits mostly inhibitors. 5.9% of 310,000 active. AID 504832, 2011; also: % is scaled to controls: 0 for no effect and ±100 for the full control effect
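Read-out is firefly luciferase luminescence from an integrated reporter in P. falciparum, so falling signal marks reduced parasite growth. Infected erythrocytes were at 2% hematocrit and 0.1% parasitemia (final) in Albumax-supplemented RPMI 1640.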
Sm TGR inh: qHTS Assay for the Inhibitors of Schistosoma Mansoni Peroxiredoxins; Schistosoma mansoni thioredoxin glutathione reductase (TGR), Q962Y6; purified TGR, DTNB reduction, TNB absorbance 405 nm; Potency, µM (series often up to 114 µM), for the others: at the top dose activity change, negative = inhibition, most hits filed as inhibitors; 3% of 360,000 active; also: % is scaled to controls: 0 for no effect and ±100 for the full control effect; nearly all actives have a fitted effect of over 60% in size
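Kinetic colorimetric format: TGR-catalysed, NADPH-driven DTNB reduction monitored via TNB absorbance. Enzyme dispensed at 20 nM; compound exposure 15 min at room temperature before reaction start.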
Starred values were filed as active, the others as inactive; [ ] = another dose, or the depositor's remark. This is a sample that favours compounds with a hit; in the whole collection about 12% have one here. Unless noted, calls follow the shape of the dose curve; as a rule, active = well fitted curve in the direction sought with a large enough effect; inconclusive = small, poorly fitted or top-dose-only effect, or another doubt; inactive = no such curve, though single readings can be large; an effect the other way counts as inactive or inconclusive. Potency is read from the fitted curve at half-maximal effect.

`CCOC(=O)c1c(NC(=O)c2cc(-c3cccc(Cl)c3)on2)sc(C(C)=O)c1C` gave AmpC detergent 0.9% and Sm TGR inh 0.4%.
`O=C(NCc1cccs1)c1ccc(CSc2nc3ccncc3n2Cc2ccccc2F)cc1` gave AmpC detergent 21.7% and Sm TGR inh 4.4%.
`CCOC(=O)/C=C1\CN(CCC(C)C)S(=O)(=O)c2ccccc21` gave AmpC no deterg -2.6%, AmpC detergent -14.3%, Pf growth 96h 14.7µM*, SARS PLpro yeast -3.8%, Pf growth 48h inconclusive and Sm TGR inh 56.2µM*.
Screening Cc1ccc(C(=O)NNC(=O)c2ccc(NC(=O)C(C)(C)C)cc2)cc1 returned AmpC no deterg -44.7%, AmpC detergent -18.0%, Pf growth 96h 14.7µM*, SARS PLpro yeast -0.6%, Pf growth 48h 5.9% and Sm TGR inh -16.5%.
CCCC1(C)Nc2ccccc2-c2nc3ccccc3n21 (stereo unspecified) was read as AmpC no deterg -29.6%, AmpC detergent 0.7%, Pf growth 96h 2.08µM*, SARS PLpro yeast -20.1%, Pf growth 48h inconclusive and Sm TGR inh -22.6%.
Screening CC(=O)Oc1c(/C=C(\C#N)C(N)=O)[nH]c2ccccc12 returned AmpC no deterg -2.2%, AmpC detergent 8.1%, Pf growth 96h -14.8%, SARS PLpro yeast -48.3%, Pf growth 48h 10.4µM* and Sm TGR inh -23.3%.
For Cc1nc2cc(-c3ccccc3)nn2c(C)c1CCC(=O)NCCc1ccccc1 the results were AmpC detergent -8.3% and Sm TGR inh -1.9%.
Cc1ccccc1Nc1nc(N)nc(COC(=O)c2cccc(S(=O)(=O)N(C)c3ccccc3)c2)n1 was read as AmpC no deterg -11.2%, AmpC detergent -5.8%, Pf growth 96h 5.86µM*, SARS PLpro yeast 1.8%, Pf growth 48h inconclusive and Sm TGR inh 2.1%.
COc1ccc(CCn2c(N)c(S(=O)(=O)c3cccs3)c3nc4ccccc4nc32)cc1OC was read as AmpC no deterg -44.7%, AmpC detergent -3.2%, Pf growth 96h inconclusive, SARS PLpro yeast -0.7%, Pf growth 48h 9.28µM* and Sm TGR inh -9.4%.
Screening COCCn1c(SCC(=O)c2ccc(Cl)cc2)nnc1C(C)C returned AmpC no deterg -4.5%, AmpC detergent -9.2%, Pf growth 96h 31.0%, SARS PLpro yeast -1.6%, Pf growth 48h -10.0% and Sm TGR inh 39.8µM*.
For CN1C(=O)S/C(=C\c2ccc(-n3cncn3)cc2)C1=O the results were AmpC no deterg -15.4%, AmpC detergent -6.3%, Pf growth 96h -15.6%, SARS PLpro yeast -0.9%, Pf growth 48h 0.0% and Sm TGR inh -7.0%.
Screening Cc1ccc(NC(=O)C(c2ccccc2)N2CCN(CC(=O)NC3CC3)CC2)cc1 (stereo unspecified) returned AmpC no deterg 4.0%, AmpC detergent 4.9%, Pf growth 96h inconclusive, SARS PLpro yeast 2.3%, Pf growth 48h 13.1µM* and Sm TGR inh 0.9%.
Fc1ccccc1/C=C1\CCCC2=C1Nc1nnnn1C2c1ccccc1F (stereo unspecified) was read as AmpC no deterg -43.0%, AmpC detergent -2.9%, Pf growth 96h 106.5%, SARS PLpro yeast -1.4%, Pf growth 48h -10.4% and Sm TGR inh 6.31µM*.
`COc1cccc(C(c2c(NC(=O)c3ccccc3)sc(C)c2C)N2CCN(C)CC2)c1` (stereo unspecified) gave AmpC no deterg 1.2%, AmpC detergent -0.4%, Pf growth 96h inconclusive, SARS PLpro yeast 4.4%, Pf growth 48h 11.7µM* and Sm TGR inh -2.3%.
`Cc1ccc(-c2nn(-c3ccc(F)cc3F)c3c2cnc2ccc(F)cc23)cc1` gave AmpC detergent 7.2% and Sm TGR inh 3.7%.
Screening Cc1c(O)nc(SCC(=O)Nc2ccc3c4c(cccc24)CC3)n(-c2ccccc2)c1=O returned AmpC no deterg 35.5µM*, AmpC detergent -2.0%, Pf growth 96h inconclusive, SARS PLpro yeast inconclusive, Pf growth 48h -0.4% and Sm TGR inh -11.4%.
CCn1c(=O)cc(OCC(=O)N2CCN(c3ccc(C)cc3)C(C)C2)c2ccccc21 (stereo unspecified) was read as AmpC detergent 18.7% and Sm TGR inh -8.5%.
Screening CCOC(=O)C1=C(Cc2ccc(C)cc2)C(=O)c2ccccc2C1=O returned AmpC no deterg -29.5%, AmpC detergent -12.3%, Pf growth 96h 2.33µM*, SARS PLpro yeast -39.4% and Sm TGR inh 8.91µM*.
Screening COCCn1c(SCC(=O)c2ccc3c(c2)OCCO3)nnc1C(C)C returned AmpC no deterg 20.2%, AmpC detergent 0.1%, Pf growth 96h 15.2%, SARS PLpro yeast 3.3%, Pf growth 48h 18.7% and Sm TGR inh inconclusive.
`CCOCC(=O)Nc1nc2ccccc2s1` gave AmpC no deterg -22.0%, AmpC detergent -4.6%, Pf growth 96h 14.7µM*, SARS PLpro yeast 3.0%, Pf growth 48h 432.6% and Sm TGR inh 35.5µM*.
`CC1CN(C2CCN(S(=O)(=O)c3ccccc3)CC2)CC(C)O1` (stereo unspecified) gave AmpC no deterg -8.3%, AmpC detergent inconclusive, Pf growth 96h -4.6%, SARS PLpro yeast 2.7%, Pf growth 48h -1.1% and Sm TGR inh -1.2%.
Screening Cc1cc(C(=O)NCCc2ccc(Cl)cc2)c2ccccc2n1 returned AmpC no deterg 35.1%, AmpC detergent -11.4%, Pf growth 96h 20.2%, SARS PLpro yeast -1.5%, Pf growth 48h 26.3% and Sm TGR inh -8.9%.
`CCN(CC)CCNC(=O)c1cc(-c2cccnc2)nc2ccc(S(=O)(=O)N3CCC(C)CC3)cc12` gave AmpC no deterg 22.2%, AmpC detergent -2.9%, Pf growth 96h 13.1µM*, SARS PLpro yeast 5.7%, Pf growth 48h inconclusive and Sm TGR inh -9.8%.
